For 15 compounds, outcome and AC50 results are on record in PubChem BioAssay (EPA / NIEHS).

A short description of test [1]: ATG_CRE_CIS: Attagene CIS-FACTORIAL HepG2 Assay for human cAMP Responsive Element (CRE) binding protein 3 (AID 2282926). The settings on record: HepG2 CRE cis-reporter, Attagene multiplexed mRNA; actives raise or lower the signal. The method in brief:
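We dosed HepG2 cells bearing multiple cis-promoter reporter units for 24 h and measured reporter mRNA by RT-PCR with capillary electrophoresis detection. Bidirectional concentration-response fitting used DMSO as negative control.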

The target of test [2] is CCAAT/enhancer-binding protein beta (Homo sapiens) (UniProt P17676). Kind of test: ATG_C_EBP_CIS: Attagene CIS-FACTORIAL HepG2 Assay for human CCAAT/Enhancer Binding Protein (C/EBP) beta (AID 2282927). The settings on record: HepG2 Attagene cis-factorial transcription factor reporter; actives raise or lower the signal. The method, boiled down:
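Transiently transfected HepG2 (MRTU library, endogenous TF-driven promoters); 24 h dosing; total RNA → oligo(dT) RT → PCR → 6-FAM primer extension → HpaI digest → CE; fit bidirectionally vs DMSO.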

A short description of test [3]: ATG_CMV_CIS: Attagene CIS-FACTORIAL HepG2 Assay for human CMV (Internal Marker) (AID 2282928).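 Further: endpoint acts as a background internal control marker rather than a target.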 Conditions: HepG2 CMV promoter reporter, transcription factor profiling; actives raise or lower the signal. The method, boiled down:
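After transient transfection of HepG2 with reporter transcription units driven by cis-regulatory promoters, cells receive test chemical for 24 h. Labeled reporter amplicons, digested with HpaI, are sized and quantified by capillary electrophoresis against DMSO.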

Test [4] in a line: ATG_DR4_LXR_CIS: Attagene CIS-FACTORIAL HepG2 Assay for human Liver X Receptor (LXR), DR4 submotif (AID 2282929). Conditions: HepG2 Attagene DR4 cis-reporter, mRNA transcription; actives raise or lower the signal. The method in brief: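 DR4 cis-reporter in HepG2, 24 h exposure. Detection: RT-PCR, 6-FAM labelling, CE fragment analysis. Endpoint fitted bidirectionally, DMSO = baseline.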

The target of test [5] is Aryl hydrocarbon receptor (Homo sapiens) (UniProt P35869). Kind of test: ATG_Ahr_CIS: Attagene CIS-FACTORIAL HepG2 Assay for human Aryl Hydrocarbon Receptor (Ahr) (AID 2282930). Conditions: HepG2 AhR cis-factorial reporter transcription; actives raise or lower the signal. The method, boiled down: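 Read-out: reporter mRNA quantified by RT-PCR with fluorescent primer extension and capillary electrophoresis. Human HepG2 liver cells carried transfected cis-promoter reporter units and were exposed to chemical for 24 h; gain or loss fitted relative to DMSO.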
Chain of Aryl hydrocarbon receptor (Homo sapiens) (P35869 whole entry, looked up): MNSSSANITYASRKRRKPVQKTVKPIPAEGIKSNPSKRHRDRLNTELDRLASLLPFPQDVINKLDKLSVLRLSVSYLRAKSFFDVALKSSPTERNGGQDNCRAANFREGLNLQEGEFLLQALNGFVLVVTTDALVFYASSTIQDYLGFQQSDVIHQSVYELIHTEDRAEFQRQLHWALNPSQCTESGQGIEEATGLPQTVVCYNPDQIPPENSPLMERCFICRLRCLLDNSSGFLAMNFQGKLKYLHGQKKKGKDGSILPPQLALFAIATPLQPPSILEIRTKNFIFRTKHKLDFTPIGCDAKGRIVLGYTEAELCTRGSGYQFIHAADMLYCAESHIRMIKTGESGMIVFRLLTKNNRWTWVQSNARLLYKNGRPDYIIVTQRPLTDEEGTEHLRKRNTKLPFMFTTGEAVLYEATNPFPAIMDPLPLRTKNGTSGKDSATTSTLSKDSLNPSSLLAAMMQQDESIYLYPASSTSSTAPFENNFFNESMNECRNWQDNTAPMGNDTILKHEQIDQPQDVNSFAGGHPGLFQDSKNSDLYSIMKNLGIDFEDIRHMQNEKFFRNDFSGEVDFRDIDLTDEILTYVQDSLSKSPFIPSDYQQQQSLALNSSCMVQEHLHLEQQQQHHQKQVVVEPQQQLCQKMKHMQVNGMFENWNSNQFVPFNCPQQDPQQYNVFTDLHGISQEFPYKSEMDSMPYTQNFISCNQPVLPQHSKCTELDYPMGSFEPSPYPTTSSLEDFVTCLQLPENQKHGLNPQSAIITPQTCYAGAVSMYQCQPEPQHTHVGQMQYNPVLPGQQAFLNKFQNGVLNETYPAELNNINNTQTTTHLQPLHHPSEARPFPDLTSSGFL

The nature of test [6]: ATG_AP_1_CIS: Attagene CIS-FACTORIAL HepG2 Assay for human Activator Protein 1 (AP-1) (AID 2282931). Conditions: HepG2 Attagene cis-factorial AP-1 reporter mRNA; actives raise or lower the signal. The method, boiled down: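 Cis-regulated reporter units transiently expressed in HepG2 report endogenous transcription-factor activity. Signal: reporter mRNA at 24 h, via RT-PCR and fluorescent capillary electrophoresis. Endpoint derived by bidirectional fitting, DMSO as negative control.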

Test [7] is described as follows: ATG_AP_2_CIS: Attagene CIS-FACTORIAL HepG2 Assay for human Activator Protein 2 (AP-2) (AID 2282932). Conditions: HepG2 AP-2 cis-reporter, Attagene transcription factor profiling; actives raise or lower the signal. The method in brief:
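Multiplexed mRNA reporter assay in HepG2: cis-regulated units report endogenous factor activity after 24 h treatment. Fluorescence from capillary electrophoresis of RT-PCR products gives the signal, with DMSO as baseline.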

The nature of test [8]: ATG_BRE_CIS: Attagene CIS-FACTORIAL HepG2 Assay for human Bone Morphogenetic Protein (BMP) Response Element (BRE) (AID 2282933). Conditions: HepG2 BMP response element reporter, Attagene transcription factor profiling; actives raise or lower the signal. The method, boiled down: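 Transient MRTU transfection of human HepG2 liver cells; 24 h compound treatment; total RNA isolated, reverse-transcribed, PCR-amplified, 6-FAM labelled, HpaI-cut, capillary electrophoresis. DMSO = negative control/baseline, bidirectional fit.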

Activity calls are given as the source filed them. How the source made its calls: active means hit-call score of the fitted dose curve at least 0.9, where 1 is the maximum; inactive means score below 0.9.

Chain of CCAAT/enhancer-binding protein beta (Homo sapiens) (P17676 whole entry, looked up): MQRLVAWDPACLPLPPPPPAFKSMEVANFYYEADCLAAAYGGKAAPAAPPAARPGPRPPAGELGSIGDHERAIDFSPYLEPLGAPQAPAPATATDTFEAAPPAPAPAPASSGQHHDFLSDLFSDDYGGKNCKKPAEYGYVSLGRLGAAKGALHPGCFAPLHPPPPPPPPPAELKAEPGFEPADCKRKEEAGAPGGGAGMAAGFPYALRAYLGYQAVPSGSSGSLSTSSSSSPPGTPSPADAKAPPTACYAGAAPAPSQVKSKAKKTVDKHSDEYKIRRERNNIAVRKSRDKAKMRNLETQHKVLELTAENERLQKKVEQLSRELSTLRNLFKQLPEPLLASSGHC

As to `[Na+]`, the outcome in test [1], in test [2], in test [3], in test [4], in test [5] and in test [6] was inactive. In addition, the result in test [7] and in test [8] was inactive.

As to `C=C(C)C(=O)OCCOCCOC(=O)C(=C)C`, the outcome in test [1], in test [2], in test [3], in test [4], in test [5] and in test [6] was inactive. Besides, the compound was called inactive in test [7] and in test [8].

Consider `CC(=N[Si](C)(C)C)O[Si](C)(C)C`, for which the result in test [1], in test [2], in test [3], in test [4], in test [5] and in test [6] was inactive. Further, the compound was called inactive in test [7] and in test [8].

As a reminder, the AC50 is the concentration giving half of the maximal activity seen. As to `CC(=O)c1ccc2ccccc2c1`, the compound was classed as inactive in test [1], in test [2], in test [3], in test [4], in test [6] and in test [7]. For the same compound, the result in test [8] was inactive. For the same compound, the AC50 in test [5] was 3.53 µM (active).

As for `COc1cc(OC)c2ccc(=O)oc2c1`, the outcome in test [1], in test [2], in test [3], in test [5], in test [6] and in test [7] was inactive. Further, the compound was called inactive in test [8]. In addition, the half-maximal activity concentration (AC50) in test [4] is 2.81 µM (active).

`CC(C)OB(OC(C)C)OC(C)C`: the result in test [1], in test [2], in test [3], in test [4], in test [5] and in test [6] was inactive. Also, the result in test [7] and in test [8] was inactive.

`CC1=CC[C@@H](C(C)(C)O)CC1`: the result in test [1], in test [2], in test [3], in test [4], in test [5] and in test [6] was inactive. The compound was classed as inactive in test [7] and in test [8].

With `CN(C)C`, the result in test [1], in test [2], in test [3], in test [4], in test [5] and in test [6] was inactive. For the same compound, the result in test [7] and in test [8] was inactive.

In the case of `CCOC(=O)CC(C)C`, the outcome in test [1], in test [2], in test [3], in test [4], in test [5] and in test [6] was inactive. The compound was classed as inactive in test [7] and in test [8].

As to `C=CC(=O)OCCCCCC`, the result in test [1], in test [2], in test [3], in test [4], in test [5] and in test [6] was inactive. The call in test [7] and in test [8] was inactive.

On to `O=S1(=O)CC(Cl)(Cl)C(Cl)(Cl)C1`, for which the outcome in test [1], in test [2], in test [5], in test [6], in test [7] and in test [8] was inactive. For the same compound, the AC50 in test [3] was 2.22 µM (active); in test [4], 2.41 µM (active).

As to `CCCCC(CC)COCCO` (stereo not given), the call in test [1], in test [2], in test [3], in test [4], in test [6] and in test [7] was inactive. The compound was classed as inactive in test [8]. The AC50 in test [5] is 19.8 µM (active).

For the compound `CCOc1ccc(NC(C)=O)cc1`, the call in test [1], in test [2], in test [3], in test [4], in test [5] and in test [6] was inactive. Also, the result in test [7] and in test [8] was inactive.

As to `S=c1[nH][nH]c(=S)s1`, the compound was classed as inactive in test [1], in test [2], in test [3], in test [4], in test [5] and in test [6]. Also, the compound was called inactive in test [7] and in test [8].

Consider `CC(C)C(=O)OCC=Cc1ccccc1`, for which the result in test [1], in test [2], in test [3], in test [4], in test [5] and in test [6] was inactive. Also, the compound was called inactive in test [7] and in test [8].
